Source: PubChem (National Center for Advancing Translational Sciences (NCATS))
Tau ThT inhib – inhibitors of human tau fibril formation, thioflavin T binding. P10636. recombinant tau K18 P301L, heparin-induced fibrillization, ThT fluorescence. Potency, µM (series often up to 57.4 µM), inactives show at the highest dose activity, negative = inhibition, actives largely listed as inhibitors. hit rate 2.1% among 270,000. AID 1460; also: potency is read from the fitted curve at half-maximal effect; nearly all actives have a fitted effect of over 55% in size
Target sequence (P10636 561-689 P618L limits assumed): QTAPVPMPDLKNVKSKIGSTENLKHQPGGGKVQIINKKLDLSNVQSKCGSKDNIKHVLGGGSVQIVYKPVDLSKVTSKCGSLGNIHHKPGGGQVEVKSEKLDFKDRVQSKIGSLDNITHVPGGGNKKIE
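In this qHTS, human K18 P301L tau is incubated with compound and heparin for 6 hr at 37 C, and Thioflavin T fluorescence then reports fibril load.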
FBPA coupling cs – coupling enzyme interference in Giardia aldolase counter-screen. activity change, negative = inhibition, % at 58.2 µM, hits read low. coupling enzyme system counterscreen, AmpLite Red fluorescence. hit rate 0.67% among 290,000. AID 2472; in the data active = activity change below about -30%
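Activity here indicates interference with the coupling reaction, not aldolase inhibition. Compounds at 57.5 uM final met coupling enzymes for 10 min at RT; substrate and AmpLite Red detection followed, with a 525/598 nm fluorescence read after 20 min.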
Sfp inh – Sfp phosphopantetheinyl transferase inhibition; Q9F4F7; Biochemical Sfp PPTase activity, qHTS; Potency, µM, for inactives: largest response in the series, negative = inhibition, usual class: inhibitors; hit rate 3.5% among 310,000; AID 1490;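 also: the enzyme is Sfp with the accession as filed and its product quenches rhodamine fluorescence; potency is read from the fitted curve at half-maximal effect; 0% = enzyme reaction without inhibitor and -100% = no enzyme wells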
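Buffer: 50 mM Hepes-Na pH 7.6, 10 mM MgCl2, 0.01% Nonidet P-40, 0.01% BSA. Enzyme 15 nM, pre-exposed to compound 15 min; substrates then added and fluorescence change tracked over 30 min.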
Tau FP inhib – tau fibrillization inhibition (FP) | P10636 | K18 P301L tau heparin fibrillization, Alexa594 FP, 6 h | Potency, µM (highest dose often 57.7 µM), inactives show at the highest dose activity, negative = inhibition, usual class: inhibitors | hit rate 0.39% among 280,000 | AID 1468; also: potency is read from the fitted curve at half-maximal effect; nearly all actives have a fitted effect of over 55% in size
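Read-out: fluorescence polarization of Alexa 594-labeled tau (0.24 uM), 555 nm excitation, 632 nm emission. Mixtures held 15 uM unlabeled K18 P301L, compound and 20 uM heparin, pH 7 acetate buffer, incubated 6 hr at 37 C.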
Tau fluor cs – counter-screen for tau fibril formation inhibitors; tau K18 P301L (four-repeat tau fragment) Alexa594 fluorescence, heparin fibrillization; hit rate 0.93% among 280,000; Potency, µM (series often up to 57.7 µM), for inactives: at the highest dose activity change, negative = decrease; also: potency is read from the fitted curve at half-maximal effect; nearly all actives have a fitted effect of over 55% in size
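Human K18 P301L tau (15 uM unlabeled plus 0.24 uM Alexa 594-labeled, final) in 100 mM sodium acetate pH 7 was mixed with compound and 20 uM heparin and incubated 6 hr at 37 C.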
* marks the source's active call; other numbers are inactive results; u = inconclusive; x = no result shown; ! = not active in a repeat. A selection: hits, their analogues and other compounds. The true share with any hit is near 5.2%. Unless noted, calls follow the shape of the dose curve; as a rule, active = well fitted curve in the direction sought with a large enough effect; inconclusive = small, poorly fitted or top-dose-only effect, or another doubt; inactive = no such curve, though single readings can be large; an effect the other way counts as inactive or inconclusive. Unless noted, % is scaled to controls: 0 for no effect and ±100 for the full control effect.

SMILES	Tau ThT inhib	FBPA coupling cs	Sfp inh	Tau FP inhib	Tau fluor cs
COC(=O)c1ccccc1NC(=O)CCC(=O)N1CC(C)Oc2ccc(C)cc21 (stereo not drawn)	x	-3	-12%	x	x
COc1ccccc1N1CCN(C(=O)Cc2cccs2)CC1	-16%	-32*	0%	-2%	-14%
CCc1c(C)sc(NC(=O)Cn2nc(C(F)(F)F)c3c2CCCC3)c1C#N	-7%	0	40µM*	-9%	-10%
Cc1cc(C2=NNC(=NC3CC3)SC2)c(C)n1-c1ccccc1F	8%	1	45µM*	-3%	1%
NC(=O)CC(NC(=O)c1ccccc1)c1ccc(NCc2ccccc2)c([N+](=O)[O-])c1 (stereo not drawn)	13µM*	0	-11%	-3%	-28%
CCC(C)NC(=O)Cn1ccc2cc(S(=O)(=O)N3CCCCC3)ccc21 (stereo not drawn)	0%	x	x	-2%	-6%
Cc1cc(OI)c(C(C)C)cc1-c1cc(C(C)C)c(OI)cc1C	-5%	-7	56µM*	-4%	-7%
CC(=O)c1cccc(NC(=O)C2C3C=CC(C4CC34)C2C(=O)O)c1 (stereo not drawn)	-4%	0	14µM*	10%	0%
CCCCOC(=O)Nc1sc2c(c1C(=O)OC)CCC2	u	1	50µM*	-9%	-16%
Cc1ccc(CNC(=O)Cn2c3ncccc3c(=O)n2-c2ccc(C)cc2)cc1	-2%	x	x	-8%	-23%
Oc1c(Br)cc(Br)cc1C=Nc1ccc2c(c1)OCCO2	11µM*	-6	-17%	u	-16%
Cc1ccccc1-c1cc(Nc2ccccc2)ncn1	x	0	9%	x	x
Cc1ccc2nc(NC(=O)c3cc(-c4ccco4)nc4ccccc34)sc2c1	u	2	-2%	-3%	-30%
Cc1ccc(C(=O)N[C@@H](C)CN2C3=NC[C@H](C(C)C)N3C[C@H]2Cc2ccc(O)cc2)cc1Br	9%	-6	40µM*	5%	-1%
CCC(=O)N1CCCc2cc(S(=O)(=O)N3CCC(C(=O)Nc4ccccc4CC)CC3)ccc21	u	x	x	-2%	-8%
CN=C1C([N+](=O)[O-])=CC=C2C1=NC1(CCCCC1)N2O	-1%	-45*	8.9µM*	-1%	-6%
Cc1ccc(-n2c(SCC(=O)c3c(N)n(C)c(=O)n(C)c3=O)nc3sc4c(c3c2=O)CCCC4)c(C)c1	-3%	1	56µM*	u	-8%
COc1ccc(Oc2cn[nH]c2-c2ccc(O)cc2O)cc1	-11%	1	-6%	u	u
O=C(c1ccco1)N1CCN(c2nc(C3CC3)nc3sc4c(c23)CCCC4)CC1	u	2	79µM*	5%	-8%
COc1ccccc1CNC(=O)c1c(N)n(CCCN2CCOCC2)c2nc3ccccc3nc12	25µM*	-26	56µM*	-8%	u
Cc1ccc(C)c(N2CCN(S(=O)(=O)c3ccc(F)c(C(=O)Nc4ccc(Cl)cc4Cl)c3)CC2)c1	-3%	x	x	u	-8%
COc1cc(/C=C(/C(=O)c2cccs2)c2nc3ccccc3[nH]2)cc(OC)c1O	14µM*	-5	-22%	-2%	u
CO[C@H]1C=CO[C@@]2(C)Oc3c(C)c(O)c4c(O)c(c(C=NN5CCN(C6CCCC6)CC5)c(O)c4c3C2=O)NC(=O)C(C)=CC=C[C@H](C)[C@H](O)[C@@H](C)[C@@H](O)[C@@H](C)[C@H](OC(C)=O)[C@@H]1C	18µM*	-26	1%	-16%	-26%
COc1cc(C2N3CC4(C)CN2CC(C)(C3)C4)ccc1O (stereo not drawn)	5%	4	-3%	7%	10%
COc1cccc(/C=C/C(=O)Nc2ccc(N3CCOCC3)cc2)c1OC	5.6µM*	0	7%	2%	u
SMILES	Tau ThT inhib	FBPA coupling cs	Sfp inh	Tau FP inhib	Tau fluor cs
NC(=O)c1ccc(NCC2CCCO2)c([N+](=O)[O-])c1 (stereo not drawn)	x	3	-98%	x	x
CSc1ncc(Cl)c(C(=O)N(Cc2ccc(C(C)C)cc2)C2CCS(=O)(=O)C2)n1 (stereo not drawn)	-14%	x	x	0%	-15%
CCOC(=O)c1ccc(NC(=S)N2CCSC2c2ccc(Cl)cc2)cc1 (stereo not drawn)	-10%	1	16%	u	u
Cc1ccc2sc(C)[n+](CCO)c2c1	u	3	45µM*	-11%	-7%
O=C(Cn1c(=O)n(-c2ccccc2)c(=O)c2ccc(C(=O)NCc3ccc4c(c3)OCO4)cc21)Nc1ccc(Br)cc1F	17%	x	x	u	-1%
CN1CCC2(CC1)N=C(c1ccc(F)cc1)C(=S)N2C(=O)c1ccc(C(C)(C)C)cc1	u	-2	50µM*	-3%	-8%
O=C(O)C(O)C(O)C(O)C(O)C(=O)O (stereo not drawn)	13%	3	0%	2%	8%
Cc1ccc2[nH]c(=O)c(C(c3nnnn3CC3CCCO3)N3CCc4ccccc4C3)cc2c1 (stereo not drawn)	32µM*	-29	22µM*	u	-24%
COC(=O)c1ccc2c(=O)n(CCCCCC(=O)N3CCN(c4cccc(C)c4C)CC3)c(=O)[nH]c2c1	u	x	x	-9%	-10%
CC(C)(C)C1CCC2(CC1)C(C#N)=C(SCC(=O)Nc1ccccc1)NC(=O)C2C#N (stereo not drawn)	6%	1	33%	22µM*	u
COc1cc(SC)ccc1C(=O)N1CCn2c3c(c4cc(C)ccc42)CCCC31 (stereo not drawn)	u	x	x	13%	u
CCOc1ccc(NC(=S)NC(=O)/C=C/c2ccc(OC)c(OC)c2)c([N+](=O)[O-])c1	-9%	x	50µM*	4%	-8%
CC(C)Nc1nnc(SCc2cc(=O)n3ccsc3n2)s1	-8%	-2	56µM*	-6%	-6%
Cc1cc(NC(=O)CSc2sc3c(O)cc(=O)[nH]c3c2C#N)ccc1Br	x	4	u	x	x
O=c1c(C(c2ccc(O)cc2)c2c(O)nc3n(c2=O)CCCS3)c(O)nc2n1CCCS2	u	0	25µM*	-9%	-25%
O=C1C(Cl)=C(N2CCOCC2)C(=O)N1c1cccc(Cl)c1	13µM*	5	-5%	28µM*	u
O=c1[nH]cnc2c1sc(=S)n2-c1ccccc1	-17%	4	18µM*	-7%	-3%
Cc1cccc(N2CC(C(=O)Nc3nnc(SCC(=O)Nc4cc(C)on4)s3)CC2=O)c1 (stereo not drawn)	-4%	-44*	-12%	-7%	0%
CC(C)NC(=O)N1CC[C@@]2(CCCN(C(=O)c3cc(C(F)(F)F)cc(C(F)(F)F)c3)C2)C1	x	1	17%	x	x
O=C(c1ccco1)N1CCC2(CC1)CN(c1cccc(-c3ccccc3)c1)C2	x	-5	u	x	x
O=C(O)c1ccc2c(c1)ncn2C1CCCCCC1	-5%	10	89µM*	3%	-4%
CCOc1ccc(NC(=O)CCSc2nc(-c3ccc4c(c3)OCO4)cc(C(F)(F)F)n2)cc1	-14%	x	x	u	u
Cc1ccc(C)c(N2CCN(S(=O)(=O)c3cc(C(=O)Nc4ccc(Oc5ccccc5)cc4)ccc3F)CC2)c1	10%	x	x	u	2%
CC(=O)c1cccc(NC(=O)c2ccc(-c3ccccc3[N+](=O)[O-])o2)c1	u	-59*	-69%	-5%	u
